# Source: PubChem (National Center for Advancing Translational Sciences (NCATS))
# The list is not random: actives were taken first. Their share in the collection is about 10%.
# G9a inh = inhibitors of human histone lysine methyltransferase G9a; AID 504332; Q96KQ7; Potency, µM (highest dose often 102 µM), inactives show at the highest dose activity, negative = inhibition, most hits filed as inhibitors; 8.8% of 350,000 active; G9a H3K9 monomethylation, AlphaScreen, 2 h; also: potency is read from the fitted curve at half-maximal effect; % is scaled to controls: 0 for no effect and ±100 for the full control effect; nearly all actives have a fitted effect of over 75% in size
#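 AlphaScreen read-out: biotin-H3K9 peptide (500 nM) methylation by 20 nM enzyme with 20 uM SAM, 2 h at room temperature after 15 min compound preincubation; anti-monomethyl H3K9 antibody plus donor/acceptor beads, 10 min dark.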
# Six1-Eya2 blk = inhibitors of human Six1/Eya2 interaction; Q15475+O00167; AlphaScreen GST-Six1/His-Eya2 binding, biochemical; stronger effect = lower value; activity change, % (test concentration not listed); 0.56% of 360,000 active; in the data active = activity change below about -65%; inconclusive = mostly about -30% to -63%; also: % is scaled to controls: 0 for no effect and ±100 for the full control effect
# Target sequence (O00167 whole entry, looked up): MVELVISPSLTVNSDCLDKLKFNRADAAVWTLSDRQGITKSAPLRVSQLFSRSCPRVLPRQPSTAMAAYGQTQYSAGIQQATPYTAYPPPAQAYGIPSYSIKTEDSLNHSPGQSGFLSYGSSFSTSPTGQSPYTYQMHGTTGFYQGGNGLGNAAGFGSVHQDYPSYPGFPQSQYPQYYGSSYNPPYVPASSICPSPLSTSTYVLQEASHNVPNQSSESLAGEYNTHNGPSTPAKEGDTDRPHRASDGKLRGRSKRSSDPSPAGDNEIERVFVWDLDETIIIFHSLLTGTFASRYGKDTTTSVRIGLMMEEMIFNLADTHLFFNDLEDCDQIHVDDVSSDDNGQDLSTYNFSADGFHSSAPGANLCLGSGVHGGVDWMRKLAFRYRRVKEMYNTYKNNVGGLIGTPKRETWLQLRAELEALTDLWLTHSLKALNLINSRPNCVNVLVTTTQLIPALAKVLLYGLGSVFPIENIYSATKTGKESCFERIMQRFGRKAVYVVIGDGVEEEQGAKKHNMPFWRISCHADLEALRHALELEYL
# Target sequence (Q15475 whole entry, looked up): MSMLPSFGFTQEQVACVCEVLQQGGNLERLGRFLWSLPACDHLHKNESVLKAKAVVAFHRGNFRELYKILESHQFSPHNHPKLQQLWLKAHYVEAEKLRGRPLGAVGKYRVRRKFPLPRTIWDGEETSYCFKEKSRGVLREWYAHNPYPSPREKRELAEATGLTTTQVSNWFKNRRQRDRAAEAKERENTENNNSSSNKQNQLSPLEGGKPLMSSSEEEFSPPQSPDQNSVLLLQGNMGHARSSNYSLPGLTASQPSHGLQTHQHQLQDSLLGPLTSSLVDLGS
#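 Compounds are tested against tagged Six1 and Eya2 proteins bridged by glutathione donor and nickel acceptor beads; after a one-hour incubation at 37 °C without light, AlphaScreen emission is recorded.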
# BAZ2B block = inhibitors of human BAZ2B bromodomain; AlphaScreen BAZ2B-H3K14Ac peptide displacement; Potency, µM (doses to about 114 µM), without a hit: top-dose activity change, negative = inhibition, most hits filed as inhibitors; 4.4% of 360,000 active; also: potency is read from the fitted curve at half-maximal effect; % is scaled to controls: 0 for no effect and ±100 for the full control effect; nearly all actives have a fitted effect of over 60% in size
#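 Complex of BAZ2B and biotin-H3K14Ac (50 nM apiece) forms over 30 min at RT, then faces library compounds up to 110 uM for another 30 min; AlphaScreen beads added, 20 min dark incubation, luminescence read.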
# HP1b binding inh = HP1-beta chromodomain-methylated histone interaction inhibition | P83916 | Potency, µM (series often up to 114 µM), for the others: top-dose activity change, negative = inhibition, most hits filed as inhibitors | AID 540317 | AlphaScreen HP1-beta / biotin-H3K9me3 peptide binding | 0.56% of 390,000 active; also: potency is read from the fitted curve at half-maximal effect; nearly all actives have a fitted effect of over 70% in size
#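 AlphaScreen: HP1-beta (50 nM) preformed 30 min with biotin-H3(1-18)K9me3 peptide (50 nM) in PBS pH 7.4, 0.01% Tween-20. Compound added for 30 min at RT, then streptavidin donor/nickel chelate acceptor beads (10 ug/mL) for 30 min.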
# CtBP-E1A inh = CtBP/E1A binding inhibition; activity change, % (no concentration beside the values); AlphaScreen GST-E1A/His-CtBP binding, 1536-well; stronger effect = lower value; AID 651724; 0.49% of 340,000 active; in the data active = activity change below about -65%; inconclusive = mostly about -30% to -63%; also: % is scaled to controls: 0 for no effect and ±100 for the full control effect
#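 AlphaScreen with 125 nM GST-E1A and 125 nM His-CtBP (5X stocks) in Tris pH 8.0, 300 mM NaCl, BSA, Tween 20, TCEP. Compounds preincubated 2 h at 37 deg C, then glutathione donor/nickel acceptor beads added for 1 h at 37 deg C in dark.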
# JMJD2A Tudor inh = blocks the human JMJD2A Tudor domain; AID 504339; Potency, µM (highest dose often 114 µM), for the others: top-dose activity change, negative = inhibition, usual class: inhibitors; AlphaScreen JMJD2A-Tudor / H3K4me3 peptide binding; 4.4% of 390,000 active; also: potency is read from the fitted curve at half-maximal effect; % is scaled to controls: 0 for no effect and ±100 for the full control effect; nearly all actives have a fitted effect of over 50% in size
# * marks the source's active call; other numbers are inactive results; ? = inconclusive; . = no result shown; ! = a repeat was not active; [ ] = dose if it differs, or a comment. Unless noted, calls follow the shape of the dose curve; as a rule, active = well fitted inhibition curve with a large enough effect; inconclusive = small, poorly fitted or top-dose-only effect; inactive = no such curve, though single readings can be large or run the other way.
SMILES,G9a inh,Six1-Eya2 blk,BAZ2B block,HP1b binding inh,CtBP-E1A inh,JMJD2A Tudor inh
CCOC(=O)c1[nH]c2cc(OC)c(OC)cc2c1NC(=O)C(C)N1CCN(Cc2ccccc2)CC1 (centres undefined),45µM*,?,?,-15%,-65*,-26%
O=C(NCc1n[nH]c(=S)n1-c1ccc(F)cc1)c1ccco1,22µM*,4,-7%,28%,-10,22µM*
Cc1ccc(NC(=O)Cn2c(=O)c3cccn3c3ccccc32)cc1,.,5,0%,9%,14,10%
CCOc1ccc2nc(SCC(=O)Nc3cccc(S(=O)(=O)NC4=NCCCCC4)c3)[nH]c2c1,45µM*,-25,-16%,10%,-10,-29%
O=C(CSc1cccc[n+]1[O-])Nc1ccc([N+](=O)[O-])cc1Cl,56µM*,2,-13%,42%,10,-1%
CC(=O)N1CCCc2cc(S(=O)(=O)N(C)CC(=O)Nc3ccc(C)cc3C)ccc21,11%[59 µM],.,2%,18%[57 µM],.,-16%
O=S(=O)(c1cnc(Cl)c(Br)c1)N1CCN(c2ncccn2)CC1,-12%,4,-35%,24%,1,-16%
COc1cccc(OC)c1OCCCOc1c(OC)cccc1OC,10%[59 µM],1,11%,85%,6,-14%
CCCN1/C(=C2/SC(=S)N(CC)C2=O)C=Cc2ccccc21,?,-80*,2µM*,?,-70*,3.2µM*
Cc1cc(N/N=C/c2ccc(O)cc2O)nc(-n2nc(C)cc2C)n1,51%[59 µM],-70*,-5%,4%,-80*,-32%
COc1ccc(Cn2c(CCC(=O)NCc3cccc(Cl)c3)nc3cccnc32)cc1,-13%[59 µM],.,-35%,19%,.,-1%
Cc1nn(CCC(=O)NNC(=S)Nc2cccc(Cl)c2)c(C)c1[N+](=O)[O-],8.9µM*,-4,-2%,-12%,-8,-13%
CN1CCN(c2ncc3nc(-c4ccc(F)cc4)c(=O)n(C4CC4)c3n2)CC1,-4%[0.501 µM],.,.,.,.,.
Cc1c(C(=O)N/N=C/c2ccc(O)c(Br)c2)sc(N)c1C#N,25%[59 µM],?,-3%,13%,-65*,-10%
O=C(CCS(=O)(=O)c1ccccc1)N(CCCN1CCOCC1)c1nc2ccc(F)cc2s1,22µM*,1,3%,37%,4,-18%
Cc1ccc(-c2cc(C(=O)Nc3ccc(S(=O)(=O)Nc4nc(C)cc(C)n4)cc3)c3ccccc3n2)cc1,50µM*,-1,?,?,-1,-18%
NC(=S)N/N=C1\c2ccccc2-c2c(C(=O)O)cccc21,28µM*,-6,-10%,-1%,.,-12%
O=C(CN1C(=O)NC2(CCCC2)C1=O)OCC(=O)c1cccc(Cl)c1,50µM*,7,12%,4%,8,-20%
CN(C)S(=O)(=O)c1cccc(NC(=O)c2cc3c(cc2Cl)N2CCCCCC2=NS3(=O)=O)c1,20%[59 µM],-6,-36%,9%,1,-17%
O=C(NC1CCCCC1)C(c1ccncc1)n1c(=O)c(-c2cc3ccccc3[nH]2)nc2ccccc21 (centres undefined),.,45,.,.,-16,.
COc1cc(OC)cc(C2=Nn3c(nnc3-c3ccccc3O)SC2)c1,.,.,.,.,.,-23%
O=S1(=O)N[C@@H](Cc2ccccc2)COc2cccc(N3CCC[C@H]3CO)c21,.,-7,.,.,-2,.
Cc1cccc(N2CCN(S(=O)(=O)c3cccc4nonc34)CC2)c1C,20µM*,?,?,-18%,2,?
O=c1cc(CO)oc(CN2CCN(c3cccc(C(F)(F)F)c3)CC2)c1O,?,-4,?,24%,-2,-16%
CCCCc1ccc(NC(=O)C2CCCC2)cc1,.,15,.,30%,19,32%
SMILES,G9a inh,Six1-Eya2 blk,BAZ2B block,HP1b binding inh,CtBP-E1A inh,JMJD2A Tudor inh
COC(=O)c1nc(NC(=S)NC(=O)c2cccs2)sc1C,50µM*,-5,-28%,-10%,-2,-25%
COc1ccc(C2C(C(=O)c3ccc(C)o3)=C(O)C(=O)N2Cc2cccnc2)cc1 (centres undefined),50µM*,9,-17%,16%,-6,35µM*
CNC(=O)CN1C(=O)CSc2ncccc21,-14%,-2,22%,41%,3,-7%
O/N=C\c1cccn1-c1ccc(Br)cc1,?,-15,?,-33%,3,79µM*
O=C1c2ccccc2C(=O)N1CCCCc1cn(C[C@H]2CC[C@@H]([C@@H]3CC[C@H](Cn4cc(CCCCN5C(=O)c6ccccc6C5=O)nn4)O3)O2)nn1,.,0,.,28%,3,-15%
Cn1cnc([N+](=O)[O-])c1Nc1ccc(O)cc1,25µM*,-2,-17%,12%,3,-14%
O=C1c2ccccc2NC(c2ccc(OCc3ccccc3)c(OCc3ccccc3)c2)N1Cc1ccco1 (centres undefined),.,.,.,2%[57 µM],.,-17%[57.1 µM]
CC1=C(C(=O)O)N2C(=O)[C@@H](NC(=O)C(N)C3=CCC=CC3)[C@H]2SC1 (some centres undefined),12µM*!,.,.,.,.,.
O=C1ON=C(c2ccccc2)/C1=C/c1ccc(O)cc1,50µM*,18,-13%,36%,.,-5%
O=C(CSc1nnc(NC(=O)c2cccc(F)c2)s1)NCC1CCCO1 (centres undefined),.,-1,-5%,27%,3,-8%
Cc1ccc(NC(=O)c2nc(-c3ccncc3)no2)c(Cl)c1,10%[59 µM],.,-21%,51%,.,1%
CN1CCc2c(sc3nc(NN)n(Cc4ccccc4)c(=O)c23)C1,45µM*,-14,?,-20%,-9,?
Cc1ccccc1Cn1cc(NC(=O)c2cc(-c3ccc(Cl)cc3)on2)cn1,2%[59 µM],.,3%,43%,.,-18%
COc1ccc([N+](=O)[O-])cc1NC(=S)NC(NC(=O)Cc1ccc(OC)c(OC)c1)C(Cl)(Cl)Cl (centres undefined),-8%,?,3%,-10%,?,-22%
O=C(Nc1cccc(/C=C/c2ccccn2)c1)c1ccc(-n2cncn2)c([N+](=O)[O-])c1,35µM*,-30,-33%,-2%,1,?
O=C(O)CSc1c2c(nc3cc(C(=O)Nc4ccc(F)c(Cl)c4)ccc13)CCCC2,.,6,50µM*,4%[57 µM],.,-32%
CCCCN1C(=O)/C(=C/C=C2\N(C)c3ccccc3C2(C)C)SC1=S,?,.,8.9µM*,.,.,.
COc1cccc(/C=N/n2c(-c3n[nH]c4c3CCC4)n[nH]c2=S)c1OC,2.5µM*,7,-16%,?,0,3.2µM*
CC(=O)C1=C(c2ccc(F)cc2)N(C(C)=O)n2c(nnc2C2CCCCC2)S1,1%[59 µM],.,0%,36%,.,9%
Cc1oc2c(cc(NS(=O)(=O)c3ccc4c5c(cccc35)C(=O)N4)c3ccccc32)c1C(=O)OC(C)C,20µM*,-7,-24%,-6%,-11,-31%
CCOC(=O)C1CCCN(C(c2ccccn2)c2c(C)[nH]c3ccccc23)C1 (centres undefined),1.4µM*,10,-33%,5%,2,-7%
